# About 79,000 compounds went through this panel and 15% of them were active in at least one assay; those are over-represented in the sample as a whole. A number with no mark means an inactive call. Active and inactive are the calls of the source. Cut-off read from the data, not from the text of the source: active = growth inhibition above about 70%; inactive = the rest.
# Experiment: NCI Yeast Anticancer Drug Screen. Data for the cln2 rad14 strain (AID 165);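 note: 0% = growth equal to vehicle treated cultures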
# Conditions: S. cerevisiae cln2 rad14 strain, at 50.0 µM, stronger effect = higher value
# Outline: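 The screen exposed genetically defined yeast (cln2 rad14) to test compounds and scored growth inhibition relative to vehicle-treated controls.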
row,Compound,growth inhibition [%]
1,COC1=C(C(C2=C(OC)CC(C)(C)CC2=O)c2ccc3c(c2)OCO3)C(=O)CC(C)(C)C1,0.3
2,Nc1nc2ccccc2[nH]1,0.8
3,O=C(c1cccc(C(F)(F)F)c1)c1ccccc1Cc1ccccc1,-28.1
4,Cc1ccc(-c2cc(=O)c3cc(C)c(C)c(C(=O)O)c3o2)cc1C,23.5
5,Cc1[nH]n(-c2ccccc2)c(=S)c1C(=O)c1ccccc1,1.7
6,O=C(O)c1ccccc1C(=O)Cc1ccccc1,-16
7,COc1ccc2c3c(ccc2c1)C1CC(=O)CC1CC3 (stereo not given),12.2
8,NS(=O)(=O)c1ccc(NC(=O)CCl)cc1,11.7
9,Cc1nc(Nc2ccccc2Cl)sc1C(=O)CC(=O)C(N)=O,24.1
10,CC1(COC(=O)C2(C)CO2)CO1 (stereo not given),4.7
11,CC1(C)[C@@H]2C[C@H]1C(Cc1cccc(C[C@H]3c4cc(-c5ccccn5)ncc4[C@H]4C[C@@H]3C4(C)C)c1)c1cc(-c3ccccn3)ncc12 (stereo not given in full),-7.7
12,C/C(=N\O)c1ccc2[nH]c(C)cc(=O)c2c1,-32.9
13,O=C(O)c1ccccc1CC(C(=O)O)C(=O)O,7.95
14,COc1ccc2c(c1)c(CO)c(CO)c[n+]2[O-],2.75
15,CC(C)CCCC(C)C1CCC2C3CCC4Cc5c(c6ccccc6n5C)CC4(C)C3CCC12C (stereo not given),-27.8
16,C=CCc1cc(C(Cc2ccccc2)NC(C)C)cc(OCc2ccccc2)c1OCc1ccccc1 (stereo not given),-3.95
17,CN(C)CCSC(CO)c1ccccc1 (stereo not given),9.2
18,CCc1nc2c([nH]1)c(=O)n(C)c(=O)n2C,16.5
19,O=C1CCC(C(=O)O)N1 (stereo not given),1.15
20,CC(=O)NNC(=S)/N=C\c1c(O)[nH]c(=O)[nH]c1=O,-0.6
21,O=c1c2cc([N+](=O)[O-])ccc2n2n1CCCC2,16.9
22,CCOC(=O)CNC(=O)C(Cc1ccccc1)NC(=O)CNC(=O)OCc1ccccc1 (stereo not given),20.4
23,Cc1ccc(C)c2c1C(=O)c1ccccc1C2(O)C#Cc1ccccc1 (stereo not given),21.1
24,O=C1NC2(c3ccccc3)CCCCC2O1 (stereo not given),1.95
25,CC1OC1P(=O)(O)O (stereo not given),1.7

# Experiment: NCI Yeast Anticancer Drug Screen. Data for the bub3 strain (AID 167)
# Conditions: S. cerevisiae bub3 mutant strain, at 50.0 µM, stronger effect = higher value
# Outline: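 Whole-cell yeast assay. The mutant strain was incubated with compounds, and growth inhibition was determined by comparison with vehicle-treated cells.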
row,Compound,growth inhibition
1,O=[N+]([O-])c1cccc(/C=C/C=C/c2ccc(Cl)c(Cl)c2)c1,28.2%
2,COC1/C=C\OC2(C)Oc3c(C)c(O)c4c(O)c(c5[nH]cnc5c4c3C2=O)NC(=O)/C(C)=C\C=C\C(C)C(O)C(C)C(O)C(C)C(OC(C)=O)C1C (stereo not given),17.1%
3,COc1cc(/C=C/C=C2\CC(C)C/C(=C\C=C\c3ccc(O)c(OC)c3)C2=O)ccc1O (stereo not given),0.85%
4,Cc1cccc(C)c1NC(=O)CCC(=O)NC(N)=NC#N,-23.8%
5,CCCc1nc2ccccc2c(=O)n1/N=C/c1ccc(Cl)cc1,0.9%
6,C=CCN(CC=C)C(=O)C(=C)C,3.7%
7,O=C(Cc1nc(-c2ccccc2)cc(=O)n1-c1ccccc1Cl)c1ccncc1,-1.2%
8,COc1ccc(/C=N/NC(=O)CCCCCCCCC(=O)N/N=C/c2ccc(OC)c(OC)c2)cc1OC,-0.75%
9,CCC(CC)=C(c1ccc(C)cc1)c1ccc(C)cc1,4.7%
10,CN(C)/C=C/c1ccnc2c1C(=O)c1ccccc1C2=O,75.5% (active)
11,CCN1C(=O)c2ccccc2C1=O,5.95%
12,CN(C(=O)c1ccccc1)C1CCCC(=O)CC1 (stereo not given),-13.6%
13,COc1ccc(C(CCOS(=O)(=O)c2ccc(Br)cc2)(c2ccc(OC)cc2)c2ccc(OC)cc2)cc1,0%
14,O=C(O)c1cc(C(=O)Nc2cccc3ccccc23)c(C(=O)O)cc1C(=O)Nc1cccc2ccccc12,6.4%
15,C(=NCCSSCCN=Cc1ccccc1)c1ccccc1,-12.1%
16,COC1=C(C(C2=C(OC)CC(C)(C)CC2=O)c2ccc3c(c2)OCO3)C(=O)CC(C)(C)C1,-0.65%
17,Nc1nc2ccccc2[nH]1,-11.8%
18,O=C(c1cccc(C(F)(F)F)c1)c1ccccc1Cc1ccccc1,14.2%
19,Cc1ccc(-c2cc(=O)c3cc(C)c(C)c(C(=O)O)c3o2)cc1C,6.25%
20,Cc1[nH]n(-c2ccccc2)c(=S)c1C(=O)c1ccccc1,2.25%

row,Compound,growth inhibition
1,O=C(O)c1ccccc1C(=O)Cc1ccccc1,-29.6%
2,COc1ccc2c3c(ccc2c1)C1CC(=O)CC1CC3 (stereo not given),61%
3,NS(=O)(=O)c1ccc(NC(=O)CCl)cc1,3.3%
4,Cc1nc(Nc2ccccc2Cl)sc1C(=O)CC(=O)C(N)=O,2.7%
5,CC1(COC(=O)C2(C)CO2)CO1 (stereo not given),-25.2%
6,CC1(C)[C@@H]2C[C@H]1C(Cc1cccc(C[C@H]3c4cc(-c5ccccn5)ncc4[C@H]4C[C@@H]3C4(C)C)c1)c1cc(-c3ccccn3)ncc12 (stereo not given in full),45.2%
7,C/C(=N\O)c1ccc2[nH]c(C)cc(=O)c2c1,-1.15%
8,O=C(O)c1ccccc1CC(C(=O)O)C(=O)O,-0.6%
9,COc1ccc2c(c1)c(CO)c(CO)c[n+]2[O-],11.8%
10,CC(C)CCCC(C)C1CCC2C3CCC4Cc5c(c6ccccc6n5C)CC4(C)C3CCC12C (stereo not given),-8.95%
11,C=CCc1cc(C(Cc2ccccc2)NC(C)C)cc(OCc2ccccc2)c1OCc1ccccc1 (stereo not given),47.6%
12,CN(C)CCSC(CO)c1ccccc1 (stereo not given),-1.15%
13,CCc1nc2c([nH]1)c(=O)n(C)c(=O)n2C,-20.6%
14,O=C1CCC(C(=O)O)N1 (stereo not given),7.7%
15,CC(=O)NNC(=S)/N=C\c1c(O)[nH]c(=O)[nH]c1=O,-4%
16,O=c1c2cc([N+](=O)[O-])ccc2n2n1CCCC2,-16%
17,CCOC(=O)CNC(=O)C(Cc1ccccc1)NC(=O)CNC(=O)OCc1ccccc1 (stereo not given),0.75%
18,Cc1ccc(C)c2c1C(=O)c1ccccc1C2(O)C#Cc1ccccc1 (stereo not given),31.7%
19,O=C1NC2(c3ccccc3)CCCCC2O1 (stereo not given),-6.35%
20,CC1OC1P(=O)(O)O (stereo not given),-3.3%
